Results on seven molecules are retold here after PubChem BioAssay (Tox21).

A short description of assay [1]: qHTS assay to identify aromatase inhibitors - cell viability counter screen (AID 743084).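 Note: cells stimulated with testosterone during compound exposure; nearly all actives have a fitted effect of over 55% in size.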 Note: potency is the fitted concentration of half-maximal effect. Background: In qHTS, concentration-response curves come from the screen itself.
The target of assay [2] is Aryl hydrocarbon receptor (Homo sapiens) (UniProt P35869). The assay is described as follows: qHTS assay to identify small molecule that activate the aryl hydrocarbon receptor (AhR) signaling pathway (AID 743085).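 For activation: HG2L7.5c1 human HepG2 liver cells with stably integrated DRE-driven firefly reporter; series mostly up to about 70 µM.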 Note: nearly all actives have a fitted effect of over 15% in size. Note: potency is the fitted concentration of half-maximal effect. An outline of the steps: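 HepG2 cells (HG2L7.5c1) stably carrying a firefly luciferase reporter driven by 20 dioxin responsive elements were exposed to compound for 24 h at 37C after a 5 h settling period; luminescence rise (ONE-Glo) indicated activation.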

Assay [3] is described as follows: qHTS assay to identify small molecule that activate the aryl hydrocarbon receptor (AhR) signaling pathway - cell viability counter screen (AID 743086). Note: nearly all actives have a fitted effect of over 45% in size. Note: potency is the fitted concentration of half-maximal effect. The method, boiled down:
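HepG2-AhR-luc (HG2L7.5c1) cells, 4000/well, treated 24 h at 37 C with compound; viability measured as CellTiter-Fluor fluorescence after 30 min in the same wells as the luciferase read.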

In assay [4] the target is Peroxisome proliferator-activated receptor gamma (Homo sapiens) (UniProt P37231). In words: qHTS assay to identify small molecule agonists of the peroxisome proliferator-activated receptor gamma (PPARg) signaling pathway (AID 743094; active = well fitted activation curve with a large enough effect in the signal ratio in the repeat runs, not every such curve was filed as active; the % refers to the signal ratio). The method, boiled down:
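Agonist activity was taken from a beta-lactamase reporter (FRET substrate, 1 h at room temperature) in HEK293H cells carrying a PPARg UAS-bla construct. Compounds in DMSO were incubated 17 h at 37C after a 5 h cell pre-incubation.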

The target is the same in assay [5]. The assay is described as follows: qHTS assay to identify small molecule antagonists of the peroxisome proliferator-activated receptor gamma (PPARg) signaling pathway (AID 743191; calls by dose curve; note: series mostly up to about 63 µM; nearly all actives have a fitted effect of over 30% in size). An outline of the steps:
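GeneBLAzer PPARg UAS-bla HEK293H cells, 5 h post-plating, exposed to compounds 17 h at 37C. LiveBLAzer B/G FRET substrate added for 1 h at room temperature; beta-lactamase reporter read by fluorescence intensity.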

A short description of assay [6]: qHTS assay to identify small molecule antagonists of the peroxisome proliferator-activated receptor gamma (PPARg) signaling pathway - cell viability counter screen (AID 743194). Note: nearly all actives have a fitted effect of over 55% in size. The method, boiled down:
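Cytotoxicity counter screen in PPARg-bla HEK293H cells, same wells as reporter assay. Compounds plus 50 nM rosiglitazone (final) for 17 h at 37 C, then viability read by CellTiter-Glo luminescence.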

Assay [7] is described as follows: qHTS assay for small molecule agonists of the antioxidant response element (ARE) signaling pathway (AID 743202; active = well fitted activation curve with a large enough effect in the signal ratio in the repeat runs, not every such curve was filed as active; the % refers to the signal ratio). The method, boiled down:
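HepG2 ARE-bla reporter line, 2,000 cells/well; 5 h preincubation 37 C/5% CO2; compound (DMSO) 16 h 37 C; B/G FRET substrate 2 h RT; fluorescence intensity.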

The nature of assay [8]: qHTS assay for small molecule agonists of the antioxidant response element (ARE) signaling pathway - cell viability counter screen (AID 743203; calls by dose curve; note: nearly all actives have a fitted effect of over 55% in size). The method, boiled down:
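Viability counter screen: CellTiter-Glo luminescence, read after 30 min at room temperature, in ARE-bla HepG2 wells. Compound exposure lasted 16 h at 37C/5% CO2, following a 5 h pre-incubation of the cells after plating.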

Assay [9] in a line: qHTS assay for small molecule activators of the heat shock response signaling pathway - cell viability counter screen (AID 743209). Note: nearly all actives have a fitted effect of over 50% in size. The method, boiled down:
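Cytotoxicity counter screen run in the same wells as the heat-shock bla reporter assay: HeLa HSE-bla cells, 5 h compound exposure at 37 C, viability read by CellTiter-Glo luminescence.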

Assay [10] in a line: qHTS assay for small molecule activators of the heat shock response signaling pathway (AID 743210; active = well fitted activation curve with a large enough effect in the signal ratio in the repeat runs, with a control signal flat, not every such curve was filed as active; the % refers to the signal ratio;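 note: HeLa cells with beta-lactamase reporter driven by heat shock elements; series mostly up to about 63 µM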). The method, boiled down:
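Beta-lactamase reporter read-out: FRET substrate fluorescence after 2.5 h at RT, following 5 h compound treatment at 37 C of HeLa cells carrying HSE-driven bla reporter; quantitative HTS format.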

Assay [11] can be described thus: qHTS assay to identify small molecule agonists of the peroxisome proliferator-activated receptor delta (PPARd) signaling pathway - cell viability counter screen (AID 743211). Note: nearly all actives have a fitted effect of over 55% in size. The method, boiled down:
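PPARd-bla HEK293H cells (UAS-beta-lactamase reporter) were treated with compounds for 17 h at 37 C. Viability was then read in the same wells by CellTiter-Glo luminescence after 30 min at room temperature.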

For assay [12], the target named is Peroxisome proliferator-activated receptor delta (Homo sapiens) (UniProt Q03181). The assay is described as follows: qHTS assay to identify small molecule agonists of the peroxisome proliferator-activated receptor delta (PPARd) signaling pathway (AID 743212; calls by dose curve). The method, boiled down:
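Read-out: beta-lactamase FRET fluorescence after 2 h room-temperature incubation with LiveBLAzer B/G substrate. Cells were HEK293H carrying a UAS-bla reporter for PPARd, treated at 37 C with DMSO-dissolved compounds.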

A short description of assay [13]: qHTS assay to identify small molecule antagonists of the peroxisome proliferator-activated receptor delta (PPARd) signaling pathway - cell viability counter screen (AID 743213). Note: nearly all actives have a fitted effect of over 50% in size. The method, boiled down: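 Same-well viability: cells pre-incubated 5 h, dosed with compound plus 300 nM L165041, kept 17 h at 37 C, FRET substrate 2 h RT, then CellTiter-Glo 30 min RT and luminescence.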

The target of assay [14] is Peroxisome proliferator-activated receptor delta (Homo sapiens) (UniProt Q03181). The assay is described as follows: qHTS assay to identify small molecule antagonists of the peroxisome proliferator-activated receptor delta (PPARd) signaling pathway (AID 743215; active = well fitted inhibition curve with a large enough effect in the signal ratio in the repeat runs, not every such curve was filed as active; the % refers to the signal ratio;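 note: cells stimulated with agonist L165041 at 300 nM final during compound exposure; series mostly up to about 62 µM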). An outline of the steps:
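Agonist L165041 (300 nM final) added with compound to PPARd-bla HEK293H UAS-bla reporter cells; 17 h incubation at 37 C. Read-out: LiveBLAzer FRET substrate, 2 h at room temperature, fluorescence intensity.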

Assay [15] deals with Bile acid receptor (Homo sapiens) (UniProt Q96RI1). In words: qHTS assay to identify small molecule antagonists of the farnesoid-X-receptor (FXR) signaling pathway (AID 743217; active = well fitted inhibition curve with a large enough effect in the signal ratio in the repeat runs, not every such curve was filed as active; the % refers to the signal ratio). An outline of the steps: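 Antagonist mode: chenodeoxycholic acid at 50 uM final stimulates a UAS-driven beta-lactamase reporter in HEK 293T FXR-bla cells during 16 h, 37C compound exposure. Read-out is FRET substrate fluorescence after 2 h at room temperature.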

The target is the same in assay [16]. The assay is described as follows: qHTS assay to identify small molecule agonists of the farnesoid-X-receptor (FXR) signaling pathway (AID 743220; active = well fitted activation curve with a large enough effect in the signal ratio in the repeat runs, not every such curve was filed as active; the % refers to the signal ratio). An outline of the steps: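 FXR-UAS-bla HEK 293T cells carrying a UAS-driven beta-lactamase reporter were plated for 5 h at 37C/5% CO2, then exposed to DMSO-dissolved Tox21 10K compounds for 16 h at 37C. A LiveBLAzer B/G FRET substrate was loaded for 2 h at room temperature before fluorescence reading.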

A short description of assay [17]: qHTS assay to identify small molecule antagonists of the farnesoid-X-receptor (FXR) signaling pathway - cell viability counter screen (AID 743221; active = well fitted cell-killing curve with a large enough effect in the repeat runs, not every such curve was filed as active; note: nearly all actives have a fitted effect of over 50% in size). The method, boiled down:
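FXR-UAS-bla HEK 293T cells were treated with test compounds plus chenodeoxycholic acid (50 uM final) for 16 h at 37 C. Cell viability in the same wells was then read as CellTiter-Glo luminescence after 30 min at room temperature.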

For assay [18], the target named is Vitamin D3 receptor (Homo sapiens) (UniProt P11473). The assay is described as follows: qHTS assay to identify small molecule agonists of the vitamin D receptor (VDR) signaling pathway (AID 743222; calls by dose curve). An outline of the steps:
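Agonist mode, beta-lactamase reporter: fluorescence from LiveBLAzer B/G FRET substrate (2 h, room temperature) read after 16 h compound treatment at 37 C of VDR-bla cells, which were pre-incubated 4 h after seeding.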

Assay [19] shares this target. In words: qHTS assay to identify small molecule antagonists of the vitamin D receptor (VDR) signaling pathway (AID 743223; active = well fitted inhibition curve with a large enough effect in the signal ratio in the repeat runs, not every such curve was filed as active; the % refers to the signal ratio). An outline of the steps:
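VDR-bla cells were plated, incubated 4 h at 37C, then given compound and 1alpha,25-dihydroxyvitamin D3 (3 nM final). After 16 h at 37C, LiveBLAzer B/G FRET substrate was added for 2 h at room temperature and fluorescence read.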

A short description of assay [20]: qHTS assay to identify small molecule agonists of the farnesoid-X-receptor (FXR) signaling pathway - cell viability counter screen (AID 743218). Note: nearly all actives have a fitted effect of over 45% in size. The method, boiled down: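 Viability counter screen in the same wells: CellTiter-Glo luminescence, 30 min room-temperature incubation, measured after the beta-lactamase read. Cells were GeneBLAzer FXR-UAS-bla HEK 293T, compound-treated 16 h at 37C.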

“And” between values parts separate entries of the source, which are not always exact repeats. Identical values can stand only once. Inconclusive results are not listed. The source made the active and inactive calls. Unless noted, calls come from the whole dose curve; as a rule, active = well fitted curve in the direction sought with a large enough effect in the repeat runs; inconclusive = weak or mixed curves; inactive = no such curve, though single readings can be large; an effect the other way counts as inactive or inconclusive.

Bile acid receptor (Homo sapiens), sequence (Q96RI1 whole entry, looked up): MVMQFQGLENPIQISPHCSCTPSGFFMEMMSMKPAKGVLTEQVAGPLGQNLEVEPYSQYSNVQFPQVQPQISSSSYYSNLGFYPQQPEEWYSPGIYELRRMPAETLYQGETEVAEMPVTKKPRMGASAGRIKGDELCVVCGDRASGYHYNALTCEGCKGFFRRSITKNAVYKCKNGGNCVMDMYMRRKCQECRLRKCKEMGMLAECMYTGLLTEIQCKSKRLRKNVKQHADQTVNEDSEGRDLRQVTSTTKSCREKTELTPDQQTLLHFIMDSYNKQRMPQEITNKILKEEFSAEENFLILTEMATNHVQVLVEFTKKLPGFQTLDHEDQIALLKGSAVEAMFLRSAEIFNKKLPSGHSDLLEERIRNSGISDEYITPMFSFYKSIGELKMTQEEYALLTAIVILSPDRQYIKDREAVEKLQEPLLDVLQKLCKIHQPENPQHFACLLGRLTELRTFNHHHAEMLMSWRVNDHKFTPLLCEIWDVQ
Peroxisome proliferator-activated receptor delta (Homo sapiens), sequence (Q03181 whole entry, looked up): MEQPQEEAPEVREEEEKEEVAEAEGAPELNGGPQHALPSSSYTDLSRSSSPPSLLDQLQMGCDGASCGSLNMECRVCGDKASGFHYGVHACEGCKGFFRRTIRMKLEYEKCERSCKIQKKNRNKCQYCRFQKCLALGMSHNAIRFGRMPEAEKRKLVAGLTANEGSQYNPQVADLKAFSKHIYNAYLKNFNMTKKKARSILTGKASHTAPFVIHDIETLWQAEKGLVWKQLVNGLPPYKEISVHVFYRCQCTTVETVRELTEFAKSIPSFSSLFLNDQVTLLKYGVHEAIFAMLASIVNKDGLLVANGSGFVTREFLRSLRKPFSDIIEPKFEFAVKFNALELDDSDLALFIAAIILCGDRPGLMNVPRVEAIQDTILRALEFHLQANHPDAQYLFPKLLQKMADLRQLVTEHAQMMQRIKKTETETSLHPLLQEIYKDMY
Aryl hydrocarbon receptor (Homo sapiens), sequence (P35869 whole entry, looked up): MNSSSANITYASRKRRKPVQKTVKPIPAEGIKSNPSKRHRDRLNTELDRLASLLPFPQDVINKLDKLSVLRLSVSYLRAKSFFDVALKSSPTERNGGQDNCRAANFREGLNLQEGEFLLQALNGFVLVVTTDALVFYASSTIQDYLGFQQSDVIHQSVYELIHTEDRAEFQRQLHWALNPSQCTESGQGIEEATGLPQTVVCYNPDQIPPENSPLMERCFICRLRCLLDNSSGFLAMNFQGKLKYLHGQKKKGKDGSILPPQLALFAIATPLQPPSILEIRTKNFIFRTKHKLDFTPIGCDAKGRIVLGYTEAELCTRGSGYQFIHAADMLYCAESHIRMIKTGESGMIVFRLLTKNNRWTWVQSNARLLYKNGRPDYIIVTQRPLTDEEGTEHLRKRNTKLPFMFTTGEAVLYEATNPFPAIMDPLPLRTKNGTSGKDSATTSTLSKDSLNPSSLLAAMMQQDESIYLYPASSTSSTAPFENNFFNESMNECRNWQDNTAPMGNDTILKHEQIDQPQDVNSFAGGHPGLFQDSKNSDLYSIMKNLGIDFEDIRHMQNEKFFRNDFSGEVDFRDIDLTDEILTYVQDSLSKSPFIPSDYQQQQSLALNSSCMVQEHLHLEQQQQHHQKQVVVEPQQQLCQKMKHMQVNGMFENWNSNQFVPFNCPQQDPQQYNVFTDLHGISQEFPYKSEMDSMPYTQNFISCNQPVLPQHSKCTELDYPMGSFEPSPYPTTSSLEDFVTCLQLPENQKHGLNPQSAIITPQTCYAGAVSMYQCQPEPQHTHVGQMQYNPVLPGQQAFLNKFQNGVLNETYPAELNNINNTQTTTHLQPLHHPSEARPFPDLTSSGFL
Vitamin D3 receptor (Homo sapiens), sequence (P11473 whole entry, looked up): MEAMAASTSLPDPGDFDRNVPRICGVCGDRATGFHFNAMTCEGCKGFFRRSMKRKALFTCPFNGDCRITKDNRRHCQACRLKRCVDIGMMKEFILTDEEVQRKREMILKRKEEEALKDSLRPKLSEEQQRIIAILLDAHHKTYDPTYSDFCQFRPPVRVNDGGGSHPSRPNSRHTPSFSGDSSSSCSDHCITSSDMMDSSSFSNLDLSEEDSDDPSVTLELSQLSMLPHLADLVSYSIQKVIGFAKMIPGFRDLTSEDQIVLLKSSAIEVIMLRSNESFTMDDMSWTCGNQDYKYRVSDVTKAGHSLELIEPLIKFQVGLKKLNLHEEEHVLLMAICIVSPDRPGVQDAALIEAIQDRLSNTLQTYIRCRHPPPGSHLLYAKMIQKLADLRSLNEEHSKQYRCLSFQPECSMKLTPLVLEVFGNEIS
Peroxisome proliferator-activated receptor gamma (Homo sapiens), sequence (P37231 whole entry, looked up): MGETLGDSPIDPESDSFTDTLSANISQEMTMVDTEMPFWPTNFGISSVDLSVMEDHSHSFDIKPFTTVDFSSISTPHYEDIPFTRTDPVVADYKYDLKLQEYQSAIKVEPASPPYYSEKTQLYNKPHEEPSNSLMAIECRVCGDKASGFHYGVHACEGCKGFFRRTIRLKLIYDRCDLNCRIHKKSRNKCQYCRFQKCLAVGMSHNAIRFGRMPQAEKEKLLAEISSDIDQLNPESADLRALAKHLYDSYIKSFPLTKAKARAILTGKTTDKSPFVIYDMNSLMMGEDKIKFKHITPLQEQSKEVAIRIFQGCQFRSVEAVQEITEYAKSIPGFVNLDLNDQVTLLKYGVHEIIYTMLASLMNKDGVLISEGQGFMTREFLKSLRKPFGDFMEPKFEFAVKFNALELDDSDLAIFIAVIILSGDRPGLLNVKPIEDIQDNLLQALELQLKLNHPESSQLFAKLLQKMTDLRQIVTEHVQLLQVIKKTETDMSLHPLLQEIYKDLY

Consider `COc1cc(O)c(C(=O)c2ccccc2)cc1S(=O)(=O)O`, for which the Potency result in assay [1], in assay [2], in assay [3], in assay [4], in assay [5] and in assay [6] was “inactive” in each case. The Potency entry in [7], in assay [8], in assay [11], in assay [13], in [15] and in [19] was “inactive” throughout. In addition, the result in assay [9], in [10], in assay [12], in [14], in assay [16] and in assay [17] was inactive. Moreover, the molecule was called inactive in assay [18].
Consider `C=C(C)C(N)=O`, for which the Potency result in assay [1], in assay [2], in assay [3], in [4], in assay [6] and in assay [7] was “inactive” throughout. For the same molecule, the Potency result in assay [8], in assay [11], in assay [13] and in assay [19] was “inactive” throughout. In addition, the molecule was classed as inactive in assay [9], in [10], in [17] and in assay [18].
Take `O=C1CCCCCN1`: the Potency result in assay [1], in assay [2], in assay [3], in assay [4], in [6] and in assay [7] was “inactive” throughout. Further, the Potency entry in assay [8], in assay [11], in assay [13], in assay [15], in [20] and in assay [19] was “inactive” each time. The call in assay [9], in assay [10], in assay [12], in assay [14], in assay [16] and in assay [17] was inactive. For the same molecule, in [18], the outcome was inactive.
Take `CO[C@H]1C=CO[C@@]2(C)Oc3c(C)c(O)c4c(O)c(c(/C=N/N5CCN(C)CC5)c(O)c4c3C2=O)NC(=O)/C(C)=C\C=C[C@H](C)[C@H](O)[C@@H](C)[C@@H](O)[C@@H](C)[C@H](OC(C)=O)[C@@H]1C`: the Potency was 23.7 µM (active) and 15.4 µM (active) and 15.5 µM (active) in assay [1]; 29.8 µM (active) and 27.4 µM (active) and 15.5 µM (active) in [3]. For the same molecule, the Potency entry in [2], in assay [4], in [6], in [8], in [11] and in [13] was “inactive” each time. Moreover, the Potency entry in assay [20] and in assay [19] was “inactive” in each case. Besides, the result in [9], in [10], in assay [12], in assay [17] and in assay [18] was inactive.
In the case of `N[C@@H](Cc1c[nH]c2ccccc12)C(=O)O`, the Potency result in assay [1], in [3], in [5], in [6], in [7] and in [8] was “inactive” throughout. Moreover, the Potency entry in assay [11], in assay [13], in assay [20] and in [19] was “inactive” each time. Besides, the Potency in assay [2] is 30.7 µM (active). Further, the outcome in [9], in [10], in assay [12], in assay [14], in [17] and in assay [18] was inactive.
Turning to `COC(=O)C1CCC(C(=O)OC)CC1` (centres undefined), the Potency entry in [1], in assay [2], in assay [3], in [4], in assay [6] and in assay [8] was “inactive” throughout. The Potency entry in assay [11], in assay [13], in assay [15], in assay [20] and in [19] was “inactive” throughout. Also, the outcome in assay [9], in assay [10], in [12], in [14], in assay [16] and in assay [17] was inactive. Also, the outcome in assay [18] was inactive.
As to `CCCCNC(=O)NS(=O)(=O)c1ccc(N)cc1`, the Potency result in [1], in assay [2], in [3], in assay [5], in [6] and in [7] was “inactive” each time. Moreover, the Potency entry in [8], in [11], in assay [13], in assay [20] and in [19] was “inactive” throughout. In addition, the call in assay [9], in assay [10], in assay [12], in [14], in [17] and in assay [18] was inactive.
